# Test results published in PubChem BioAssay AID588763 (NMMLSC, 2011).
# Results with a measured potency or affinity are listed apart. Values without a mark were called inactive. How the calls were made is not given here.
# Target: Beta-2 adrenergic receptor (Homo sapiens) (UniProt P07550)
# Experiment: ADRB2 activation measured by internalization – cell-based, FAP fluorogen, flow cytometry, cherry pick 1, dose response (AID 588763)
# Details: AM2.2-beta2AR cells, 90 min; series mostly up to 33 µM; activation (receptor internalization): at the top concentration
# Sequence of Beta-2 adrenergic receptor (Homo sapiens) (P07550 whole entry, looked up): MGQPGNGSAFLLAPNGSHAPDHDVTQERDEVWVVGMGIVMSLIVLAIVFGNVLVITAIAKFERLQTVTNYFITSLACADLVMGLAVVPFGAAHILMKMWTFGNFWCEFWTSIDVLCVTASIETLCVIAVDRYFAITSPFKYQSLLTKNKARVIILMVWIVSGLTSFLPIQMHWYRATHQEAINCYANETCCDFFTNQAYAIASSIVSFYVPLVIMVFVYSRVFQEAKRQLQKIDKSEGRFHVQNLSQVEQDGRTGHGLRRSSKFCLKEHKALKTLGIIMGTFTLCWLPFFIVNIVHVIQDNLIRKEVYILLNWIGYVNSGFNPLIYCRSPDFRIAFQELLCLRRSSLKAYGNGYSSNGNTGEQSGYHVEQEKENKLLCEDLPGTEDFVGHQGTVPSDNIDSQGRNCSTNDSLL
row,Compound,activation (receptor internalization)
1,Cc1ccc(OCc2cc(C(=O)NC3CCc4ccccc43)no2)cn1 (stereo not drawn),-23%
2,COc1ccc(C(CCNCc2ccc(OC(C)C)cc2)c2ccccc2OC)cc1 (stereo not drawn),59.8%
3,COc1ccccc1CCC(=O)Nc1cccc(S(=O)(=O)N2CCCCCC2)c1,6.06%
4,COc1ccc(C)cc1S(=O)(=O)N(C)CC(=O)N1CCN(c2ccccc2)CC1,-0.827%
5,Cc1ccc(-c2nnc(SCc3nc4ccccc4[nH]3)n2Cc2ccco2)cc1,-2.47%
6,Cc1ccc(NC(=O)c2cc(N3C(=O)C=CC3=O)ccc2N2CCOCC2)cc1,110%
7,O=C(COc1ccc(S(=O)(=O)N2CCOCC2)cc1)Nc1ccccc1F,-2.76%
8,COc1ccc(NC(=O)Cn2nnc(-c3ccccc3NC(=O)C3CC3)n2)cc1,-26.4%
9,Cc1cnn(-c2nc(-c3ccccc3)cc(-c3ccccc3)n2)c1,107%
10,COC(=O)[C@@H](NC(=O)c1cc(COc2cncc(Cl)c2)on1)c1ccccc1,2.04%
11,Fc1ccc(Sc2nc(-c3ccccc3)nnc2C(F)(F)F)cc1,101%
12,Cc1cc(S(=O)(=O)N2CCOCC2)ccc1OCC(=O)Nc1ccccc1C(F)(F)F,4.85%
13,CCOc1ccc(NC(=O)COc2ccc(S(=O)(=O)N3CCOCC3)cc2)cc1,6.39%
14,C=CCn1c(CCNC(=O)c2cccs2)nnc1SCC(=O)Nc1cccc(Cl)c1C,81.8%
15,CC(C)CNc1ncnc2c1sc1nc(N3CCOCC3)c3c(c12)CC(C)(C)OC3,-1.37%
16,O=C(CN1CCOCC1)N1CCN(c2nnc(-c3ccccc3)c3ccccc23)CC1,101%
17,CCOC(=O)c1ccc(N=c2sc(C(=O)OC)cc(=O)n2-c2ccc(C(=O)OCC)cc2)cc1,35%

row,Compound,activation (receptor internalization)
1,COc1ccc(C(=O)Nc2nc3cc4c(cc3s2)OCCO4)c(OC)c1,61.6%
2,O=C(c1ccc(OC2CCN(Cc3ccccc3C(F)(F)F)CC2)cc1)N1CCCCC1,37.8%
3,O=C(c1ccc(OC2CCN(Cc3cccc(OCCO)c3)CC2)cc1)N1CCCC1,-12.7%
4,O=C(CCn1c(=O)[nH]c2ccsc2c1=O)NCc1ccc(F)cc1,-7.29%
5,COc1ccc(OC)c(C(=O)NC(CC(N)=O)c2ccc(N3CCN(c4ccccn4)CC3)c([N+](=O)[O-])c2)c1 (stereo not drawn),9.33%
6,COc1ccc(Cl)cc1NC(=O)COc1ccc(S(=O)(=O)N2CCOCC2)cc1C,20.1%
7,Cn1nnnc1Sc1ncnc2scc(-c3cc4ccccc4o3)c12,106%
8,Cc1ccccc1NC(=O)COc1ccc(S(=O)(=O)N2CCCC2)cc1C,-0.639%
9,O=C(Nc1ccc2oc(-c3ccccc3F)nc2c1)c1ccc2c(c1)OCCO2,22.6%
10,COc1ccc(OC)c(NC(=O)c2sc3nc(C)cc(C)c3c2N)c1,0.987% [at 1.22 µM]
11,O=[N+]([O-])c1cnc(Sc2ccncn2)s1,-467%
12,COC(=O)c1ccc(CNC(=O)c2cc(COc3cncc(Cl)c3)on2)cc1,4.05%
13,COCc1ccc(CN2CCCC(C(=O)Nc3ccc(-c4cccc(OC)c4)cc3)C2)o1 (stereo not drawn),24.9%
14,COC(=O)c1ccccc1NC(=O)Cn1nnc(-c2ccc(OC)cc2)n1,-4.84%
15,CN(C)S(=O)(=O)c1cccc(NC(=O)c2ccc(N3CCOCC3)c([N+](=O)[O-])c2)c1,109%
16,COc1cccc(OC)c1C(=O)Nc1ccc(NC(=O)c2ccco2)cc1,-20%
